# Measurements as given in the supplement of paper PMC9262897, “Low-cost anti-mycobacterial drug discovery using engineered E. coli” (Nature Communications, 2022).
# Counter-ions that a name gives are not always drawn. ± gives the standard deviation of the averaged measurements.
# System: E. coli TESEC Mtb Alr
# Assay: growth (OD600 after 10 h); higher = more growth (less inhibition)
# Conditions: compound 0.1 mM
# Description: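 TESEC Mtb Alr E. coli, or the Alr+ wild-type control, in 384-well plates with Prestwick library compounds at 0.1 mM and 1% DMSO, across arabinose induction levels of 1E3 to 1E7 nM. Growth is read as OD600 after 10 h at 37 °C in triplicate biological replicates.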
# [1] = arabinose 1000 nM, raw OD600 reference: median of DMSO wells 0.294, cell-free background 0.041
# [2] = arabinose 10000 nM, raw OD600 reference: median of DMSO wells 0.264, cell-free background 0.041
# [3] = arabinose 100000 nM, raw OD600 reference: median of DMSO wells 0.201, cell-free background 0.041
# [4] = arabinose 1000000 nM, raw OD600 reference: median of DMSO wells 0.193, cell-free background 0.041
# [5] = arabinose 10000000 nM, raw OD600 reference: median of DMSO wells 0.146, cell-free background 0.041
SMILES,growth [1],growth [2],growth [3],growth [4],growth [5]
C=CC[N@@+]12CC[C@@]34c5ccccc5N5/C=C6/[C@H]7C[C@H]8[C@@]9(CC[N@@+]8(CC=C)C/C7=C/CO)c7ccccc7N(/C=C(/[C@@H](C[C@@H]31)/C(=C\CO)C2)[C@H]54)[C@@H]69 [Alcuronium chloride],0.255 ± 0.004,0.162 ± 0.0017,0.13 ± 0.0075,0.115 ± 0.0062,0.155 ± 0.0016
Nc1c2c(nc3ccccc13)CCCC2 [Tacrine hydrochloride],0.263 ± 0.012,0.248 ± 0.0067,0.214 ± 0.042,0.149 ± 0.014,0.168 ± 0.007
C[C@@H]1NC(=O)NC1=O [Methylhydantoin-5-(L)],0.292 ± 0.012,0.274 ± 0.005,0.182 ± 0.017,0.186 ± 0.0047,0.1457 ± 0.0013
CC(C)Oc1ccc2c(=O)c(-c3ccccc3)coc2c1 [Ipriflavone],0.25 ± 0.018,0.231 ± 0.0093,0.186 ± 0.015,0.117 ± 0.02,0.138 ± 0.0016
CCN(CC)CCOC(=O)C(c1ccccc1)c1ccccc1 [Adiphenine hydrochloride],0.309 ± 0.033,0.252 ± 0.004,0.168 ± 0.0062,0.14 ± 0.0034,0.142 ± 0.0034
CNS(=O)(=O)Cc1ccc2[nH]cc(CCN(C)C)c2c1 [Sumatriptan succinate],0.298 ± 0.019,0.258 ± 0.0057,0.2 ± 0.024,0.193 ± 0.0067,0.137 ± 0.0028
COc1cc(N)c(Cl)cc1C(=O)NC1CCN(Cc2ccccc2)CC1 [Clebopride maleate],0.263 ± 0.0076,0.24 ± 0.005,0.171 ± 0.016,0.132 ± 0.0034,0.129 ± 0.0055
Nc1nc(=O)c2nc(CNc3ccc(C(=O)N[C@@H](CCC(=O)O)C(=O)O)cc3)cnc2[nH]1 [Folic acid],0.306 ± 0.0062,0.239 ± 0.0047,0.244 ± 0.028,0.149 ± 0.0059,0.1653 ± 0.0014
